Experimental findings from the supplement of paper PMC11417369 are described below.

The full ranking holds about 25,000 sequences; the median of “ln(normalized median fluorescence intensity)” is about 6.7, and the highest 2% start at about 10. The full list was thinned out, with the highest values kept by preference.

For the assay, the system named is PfHDP1 homeodomain (GST-tagged). As to the kind of experiment: gcPBM binding intensity (ln(normalized median fluorescence intensity)); higher = stronger DNA binding. Summed up: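 The binding buffer was 1× PBS containing 1% milk, 0.2 mg/ml BSA, 0.5% salmon testes DNA and 0.03% Triton X-100. In it, GST-tagged P. falciparum DNA-binding domains expressed in E. coli were applied for 1 h to an Agilent 4 × 180k array of primer-extended double-stranded 36-bp intergenic genomic probes plus negative controls. Binding intensity, read with Alexa488 anti-GST antibody and a 488 nm scan, is the highest Masliner-normalised natural-log median intensity across replicate spots of either probe orientation.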
Turning to “AATAATGTATAATGATGTACAAAAAAGGAAGACATA [XGTACX_site2474]”, the “gcPBM binding intensity (ln)” value came to 7.43.
“TATAAATACATACATACACACATATATATATATATT [CACACA_site6116]”: the “gcPBM binding intensity (ln)” value was found to be 6.81.
Regarding “AAGATTAAAAATTGCACACAAAAATATATTTTCTAT [CACACA_site1305]”, the “gcPBM binding intensity (ln)” value is 9.78.
Next, “AAAGAAATGAAATATACACACATACATAAATACATA [CACACA_site6081]”: 6.68.
For the sequence “ATATATGCATATTATACACACATATGTATATACATT [CACACA_site965]”, the “gcPBM binding intensity (ln)” value was found to be 7.81.
Next, “TAAAGGTGAACAATACGTACATAAGAACTTATGAGG [XGTACX_site4216]”: 6.43.
As for “GTATGTGTATGTGTATGTACATATGTATGTATAAAA [XGTACX_site8191]”, the figure is 8.13; as for “TTTTTTTTTCTGTATACACACAAAATTTATTTTTTA [CACACA_site2873]”, 6.68; as for “TAAATAGATGTTTTATGTACGTATAAATAAAAAAAA [XGTACX_site3412]”, 6.29.
Next, “TATTTGTAAATCGATACACACATATATCTTAATATA [CACACA_site4273]”: 6.28; “TATATATATATTTTTTGTACATATTATATAATATAC [XGTACX_site5187]”: 8.42; “TATTTCAAATGTTATGTGCACATATTAATCCTACTT [GTGCAC_site9738]”: 10.7.
For “AGATAAAATATATATGCACACACATATATATTTCAT [CACACA_site9183]”, the “gcPBM binding intensity (ln)” value stood at 9.16.
For the sequence “AAGTGCATATTATTCACACATAATAATTGTATACCT [CACACA_site5965]”, the “gcPBM binding intensity (ln)” value came to 10.5.
As for “GTCTCCTTTATTTTTGGTACAGATAAGATAAAAGGA [XGTACX_site1591]”, the figure is 6.46.
Take “ATATATATATATGCATGTACATATATTTGTTATATC [XGTACX_site3197]”: the “gcPBM binding intensity (ln)” value was found to be 9.16.
As to “TATATTATTAATTAAGCACACATTATTTTTATAATA [CACACA_site3982]”, the “gcPBM binding intensity (ln)” value was 6.37.
As for “ATATATATATTTATATGTACATAATATAAAATTTCT [XGTACX_site3720]”, the figure is 7.7; as for “ATTGTATATGTATATGCACACAATATATGTACTTAT [CACACA_site2611]”, 9.66; as for “ATAGGCACTTTTTGCACACGTATGAATAACAAAATA [CACACA_site5069]”, 10.4.
As for “TATGCACCCAGACACACACACACAACTAAAAAATAA [CACACA_site2567]”, the figure is 8.1; as for “CTTTTTTTAATGATAACACACATGTTGTGCATAGAC [CACACA_site3270]”, 10.7; as for “TTTTGAAGTAATACATGTACTTAAATTACTAAAAAA [XGTACX_site1955]”, 6.04.
As for “ATTAAAAATTCAATTGCACACGCACATATTTTAATA [CACACA_site8618]”, the figure is 9.92.
Turning to “CTTATGTGCATACCTACACACTTACCTATATTTATA [CACACA_site7411]”, the “gcPBM binding intensity (ln)” value worked out at 9.67.
“AATTTTATTACTTTTACACACCTATATATCATTCAT [CACACA_site7525]”: the “gcPBM binding intensity (ln)” value was found to be 6.91.
Next, “AACTCATAGCGGTGTGCACACAAAAAATTAAAAAAA [CACACA_site3033]”: 11.
As for “AAAATATAATATAATGCACACATAAAAAAAAAAAAA [CACACA_site7989]”, the figure is 9.84; as for “TATAAAAATATATGCACACAAATAAAAAATTATATA [CACACA_site3629]”, 9.87.
Next, “TATCAAAATAAATGCACACAAATTGCACATATCTAT [CACACA_site1097]”: 10.7.
As to “ATGTTGCACAATGTTACACACACAATATATATCGTT [CACACA_site4833]”, the “gcPBM binding intensity (ln)” value was 10.7.
As for “CCTAAATTATATTATGCACACTTAAAAATATATTTA [CACACA_site5861]”, the figure is 9.95; as for “AGTGCATAATATTTATGTACGTATCACATATATTTT [XGTACX_site5166]”, 10.7; as for “AAGGAGAAATATTGCACACGTGCAAAATGGTATGAG [CACACA_site259]”, 10.8.
On to “AATATATATATGTGTACACATCCAAAATAGGCATAC [CACACA_site5705]”, for which the “gcPBM binding intensity (ln)” value came out at 7.59.
Next, “TCTTGTTCGCCCTATTGTACAAACATATATTGTGAT [XGTACX_site2884]”: 7.27; “AAGAGAAATATATATTGTACAATAATTTTATTTGGT [XGTACX_site7642]”: 6.21.
As to “ATAAAATATATATATATAAAAATAAATACATAAATA [GTGCAC_negctrl_site157]”, the “gcPBM binding intensity (ln)” value was 6.31.
With “TAAAATATATAAAACTGTACATTTTAAAGGCACAAC [XGTACX_site8342]”, the “gcPBM binding intensity (ln)” value is 7.1.
As for “AAAAAATTAACGAGTGCACACATATTTAGATAAAAT [CACACA_site8958]”, the figure is 10.7; as for “AAAATTAATGTTGGTTGTACAAAAATTAAATATGGT [XGTACX_site66]”, 6.85; as for “TGAATATTCATATGCACACAAATTAATATACATAAT [CACACA_site442]”, 10.3.
Next, “AACATATAAAAATGTGCACACACACCCATATATATA [CACACA_site1525]”: 10.7; “ATATATATATATAGTGCACACTTAAGAATATAAAGA [CACACA_site4771]”: 10.3.
Regarding “GAAATTTGTTATTGCACACAAATTTTTCTTTTTTTA [CACACA_site2339]”, the “gcPBM binding intensity (ln)” value was 9.6.
Take “AAAATCTAATATAATGCACACATAAAAAAAAATCAA [CACACA_site9211]”: the “gcPBM binding intensity (ln)” value was found to be 9.65.
“TATATAATATAATGTAGTACATGTTTTATTTTTTAC [XGTACX_site7735]”: the “gcPBM binding intensity (ln)” value is 6.4.
As for “AGTAAATAACACAAATATGAATGAAAAAAAAAATAT [GTGCAC_negctrl_site235]”, the figure is 6.82.
Next, “AAATAAATCTTATGCACACAAATAATTAATGAAACA [CACACA_site5011]”: 10.6; “TTACAAGTAAAAGGTACACACATTATAAATACAAAT [CACACA_site4752]”: 6.93.
With “AAAGTTTTTATAAAAAAAAAAATAAATACCATATAT [XGTACX_negctrl_site113]”, the “gcPBM binding intensity (ln)” value was found to be 6.5.
Regarding “AATTAACAAAGACACACACACACACGCACAAAAAAA [CACACA_site6388]”, the “gcPBM binding intensity (ln)” value amounted to 7.33.
As for “CTTTTTTTTTGATGTTGTACATATATATTATATAAT [XGTACX_site1321]”, the figure is 6.9.
Turning to “AAAATTTAATATAATGCACACATAAAAAAAAATTCA [CACACA_site8640]”, the “gcPBM binding intensity (ln)” value turned out to be 9.79.
As for “ATTTTTTTATTTTGTGCACACACATAAAAATATATA [CACACA_site762]”, the figure is 11.4; as for “TATGAAAATATATATTGTACAGAATCTATAAAAAAT [XGTACX_site8030]”, 6.39; as for “TTTTTTTTTTTTTTTTGTACATATTTTTAAACTATA [XGTACX_site2897]”, 6.24.
Next, “GTACACATATAATATACACACAACAAATATGCACAT [CACACA_site1010]”: 10.6; “AAAGTAAAAAAAAAAACATGCACATATTTACTTTAT [TGCATGCA_site849]”: 7.94; “TTATTTAAATATTGATGTACTCTCCTTATTATAATA [XGTACX_site1240]”: 6.76.
Consider “ATAACTAAATGATATTGTACAAAATAATTATATATT [XGTACX_site1331]”, for which the “gcPBM binding intensity (ln)” value amounted to 6.38.
With “TTTTTTTTTTTTTTTGCACACATTTTAATTATTTTT [CACACA_site341]”, the “gcPBM binding intensity (ln)” value is 9.27.
Next, “ACAAATAAGTTTTGTAGTACTGTGTATATATATATA [XGTACX_site6901]”: 8.95; “GAATATAATCTGTATTGTACGAAAGTTGAACACTTG [XGTACX_site8895]”: 6.3.
For “ACTATATATATAAGTGCATGTTCATTATACCTAAAG [TGCATGCA_site696]”, the “gcPBM binding intensity (ln)” value came to 7.49.
Next, “TATACATATATAAATGCATGTTGATATTAATAGTTA [TGCATGCA_site639]”: 6.53; AATTATTAGCGTGGTGTGCACAAAATTATGGACACA: 9.8; “TCATTAAATGTTTAGGTGCATACTTTAATTTTTAAT [GTGCAC_site9906]”: 9.31.
As to “ATAATAATATATATTACACACGCATCGTTCATTTAT [CACACA_site8752]”, the “gcPBM binding intensity (ln)” value came to 7.06.
Next, “ACATGTTTTATGTGCACACAAAGTTGTTATGAGGTT [CACACA_site4031]”: 10.7; “GTCCTCATCCACTATGCACACAAAAAAGAAATACAC [CACACA_site9131]”: 10.5; “AATCATATTAGTATGGTGCAATATATATATAAATAT [GTGCAC_site9800]”: 10.5.
Turning to “AAAAGATAATTATGCACACACACACCCCCACCCAAC [CACACA_site2570]”, the “gcPBM binding intensity (ln)” value stood at 10.5.
As for “GATAATAATAAACAACCACACACAAAAAAACAAAAA [CACACA_site9074]”, the figure is 7.01; as for “TTCAAAATAAAAAATTCACACACATATATATATATA [CACACA_site8653]”, 9.22.
In the case of “TACAATAAGGATAAGTGTACATATGTGCATACATAT [XGTACX_site7188]”, the “gcPBM binding intensity (ln)” value is 10.6.
As for “AGCCATATCTTTTTTGCACACACTACAATAAAACAA [CACACA_site1650]”, the figure is 10.1; as for “TATATATATATGTGCACACATAATAAAAAAAAAAAT [CACACA_site3831]”, 9.99; as for “TTTATTTTATCATTTGCACACGCACCCCCACATAAA [CACACA_site8007]”, 10.2.
Next, “TTTCACATATATATGGTGCATATTTTATGTGTAAAT [GTGCAC_site9937]”: 9.91.
As for “TTATGTAGTATAATGAGTACTAAATATAGATATGTT [XGTACX_site6335]”, the figure is 6.56; as for “ATGTATATGTTTTGTTGTACAAGTATTTTATATCTT [XGTACX_site3588]”, 6.77.
“ATTTATATTTAATATACACACATTATTTTTTTATAT [CACACA_site574]”: the “gcPBM binding intensity (ln)” value was 6.86.
As for “GGACAAGTTAAACGCACACAAATATATACCCCCATA [CACACA_site4996]”, the figure is 7.91.
Regarding “TTTATATTTTTTTTTGCACACTTTAAAAAAATATAT [CACACA_site1146]”, the “gcPBM binding intensity (ln)” value was found to be 9.29.
For the sequence “TTTTTTTTTTTTTGCACACACCATATTTATAGAAAT [CACACA_site5772]”, the “gcPBM binding intensity (ln)” value came to 9.04.
As for “GTGCATATATGATATACACACAATATAATAGTATGT [CACACA_site2460]”, the figure is 7.18.
As for “TTGAAGAATAAATATGCACACATGCATATATTTTTA [CACACA_site5840]”, the figure is 9.33; as for “GCTTGTACATTTTTAAAAAATGACTTCGAAAGGAAT [CACACA_negctrl_site453]”, 7.01.
